One assay has as its target T1, GST-Aq-NF-kB (Amphimedon queenslandica, UniProt A9Y5G7 2-389).
T1 sequence: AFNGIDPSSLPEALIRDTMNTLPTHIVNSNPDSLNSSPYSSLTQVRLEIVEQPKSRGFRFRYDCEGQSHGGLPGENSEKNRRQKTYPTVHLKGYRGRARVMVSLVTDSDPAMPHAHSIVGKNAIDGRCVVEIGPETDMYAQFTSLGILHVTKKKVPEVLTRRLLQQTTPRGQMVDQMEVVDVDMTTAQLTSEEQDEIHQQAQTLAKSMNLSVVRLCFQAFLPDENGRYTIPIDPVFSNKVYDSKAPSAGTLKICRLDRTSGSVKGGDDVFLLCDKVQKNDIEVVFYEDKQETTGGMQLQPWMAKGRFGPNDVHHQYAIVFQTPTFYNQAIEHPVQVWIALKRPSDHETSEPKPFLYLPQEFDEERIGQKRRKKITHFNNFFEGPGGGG
Description: protein-binding microarray (PBM); PBM: ~300 nM protein, 6 mM HEPES pH 7.8, 80 mM KCl, 0.5 mM EDTA, 0.5 mM EGTA, 6% glycerol, 35 ng/ul poly-dIdC, 1% milk, 1 h, room temperature; Ap Aiptasia and Nv Nematostella (sea anemones) / Co Capsaspora / Aq Amphimedon (sponge) / Dm Drosophila / Hu human; RHD is the Rel homology domain; high values mean tight binding. The following applies: dsDNA, one strand shown.
The sequence “CCGATTAACATCACGTGCTTTCCTGATGTTAATCGGGTCTTGATTCGCTTGACGCTGCTG” came in with a binding signal of 1.36 z-score.

Consider “CCGATTAACATCACGGGATGTACTGATGTTAATCGGGTCTTGATTCGCTTGACGCTGCTG”, for which the binding signal amounted to 1.26 z-score.

As to “CCGATTAACATCAAGGAAAGTACTGATGTTAATCGGGTCTTGATTCGCTTGACGCTGCTG”, the binding signal turned out to be 2.33 z-score.

“CCGATTAACATCACGGAATTTTATGATGTTAATCGGGTCTTGATTCGCTTGACGCTGCTG” displayed a binding signal of 2.25 z-score.

The sequence “CCGATTAACATCAGCGGAAATCCTGATGTTAATCGGGTCTTGATTCGCTTGACGCTGCTG” showed a binding signal of 1.07 z-score.

Turning to “CCGATTAACATCAGGTATTTCCATGATGTTAATCGGGTCTTGATTCGCTTGACGCTGCTG”, the binding signal was found to be 3.5 z-score.

Consider “CCGATTAACATCAGGAAATACCATGATGTTAATCGGGTCTTGATTCGCTTGACGCTGCTG”, for which the binding signal was 3.27 z-score.

“CCGATTAACATCACGTACTTTCCTGATGTTAATCGGGTCTTGATTCGCTTGACGCTGCTG” yielded a binding signal of 2.39 z-score.

A further assay deals with GST-Hu-p50 (Homo sapiens, UniProt P19838 7-356). Described as above. The settings on record: dsDNA, one strand shown.
Chain of GST-Hu-p50 (P19838 7-356): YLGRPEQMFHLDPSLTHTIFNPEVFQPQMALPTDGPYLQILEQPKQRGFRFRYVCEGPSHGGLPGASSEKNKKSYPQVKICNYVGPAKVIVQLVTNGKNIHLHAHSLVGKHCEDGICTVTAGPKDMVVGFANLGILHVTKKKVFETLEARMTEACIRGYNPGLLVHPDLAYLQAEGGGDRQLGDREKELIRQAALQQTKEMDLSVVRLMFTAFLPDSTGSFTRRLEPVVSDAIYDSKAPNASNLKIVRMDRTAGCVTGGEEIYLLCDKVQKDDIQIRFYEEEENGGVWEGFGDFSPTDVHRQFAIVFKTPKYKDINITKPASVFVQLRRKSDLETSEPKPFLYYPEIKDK
In the case of “CCGATTAACATCAGGAAATTGCCTGATGTTAATCGGGTCTTGATTCGCTTGACGCTGCTG”, the binding signal amounted to 1.3 z-score.

“CCGATTAACATCACCAGGTTAGGTGATGTTAATCGGGTCTTGATTCGCTTGACGCTGCTG” gave a binding signal of 3.09 z-score.

Sequence “CCGATTAACATCATGATATCCGGTGATGTTAATCGGGTCTTGATTCGCTTGACGCTGCTG” came in with a binding signal of 1.11 z-score.

With “CCGATTAACATCAGAATTTTTCCTGATGTTAATCGGGTCTTGATTCGCTTGACGCTGCTG”, the binding signal was 1.1 z-score.

“CCGATTAACATCATGGTGCTTAATGATGTTAATCGGGTCTTGATTCGCTTGACGCTGCTG” gave a binding signal of 1.41 z-score.

As for “CCGATTAACATCACCTTTTACATTGATGTTAATCGGGTCTTGATTCGCTTGACGCTGCTG”, the binding signal is 1.53 z-score.

With “CCGATTAACATCACCTTAGGTTTTGATGTTAATCGGGTCTTGATTCGCTTGACGCTGCTG”, the binding signal amounted to 1.04 z-score.

The sequence “CCGATTAACATCACCGAAATTCCTGATGTTAATCGGGTCTTGATTCGCTTGACGCTGCTG” returned a binding signal of 2.52 z-score.

In turn, “CCGATTAACATCAGCAATGTAGGTGATGTTAATCGGGTCTTGATTCGCTTGACGCTGCTG” came in with a binding signal of 1.13 z-score.

“CCGATTAACATCATATTGGGAAATGATGTTAATCGGGTCTTGATTCGCTTGACGCTGCTG” returned a binding signal of 1.12 z-score.

Consider “CCGATTAACATCAGGGCCAAAAATGATGTTAATCGGGTCTTGATTCGCTTGACGCTGCTG”, for which the binding signal stood at 1.38 z-score.

Sequence “CCGATTAACATCACGGAAAAAACTGATGTTAATCGGGTCTTGATTCGCTTGACGCTGCTG” came in with a binding signal of 1.36 z-score.

In turn, “CCGATTAACATCACCTGAACTATTGATGTTAATCGGGTCTTGATTCGCTTGACGCTGCTG” yielded a binding signal of 1.45 z-score.

As to “CCGATTAACATCACAGCGTGAGGTGATGTTAATCGGGTCTTGATTCGCTTGACGCTGCTG”, the binding signal was 1.16 z-score.

In the case of “CCGATTAACATCACCTTGTGATCTGATGTTAATCGGGTCTTGATTCGCTTGACGCTGCTG”, the binding signal came to 1.21 z-score.

In turn, “CCGATTAACATCACCTTGAACGGTGATGTTAATCGGGTCTTGATTCGCTTGACGCTGCTG” registered a binding signal of 2.74 z-score.

In turn, “CCGATTAACATCACGTGTGTAGGTGATGTTAATCGGGTCTTGATTCGCTTGACGCTGCTG” showed a binding signal of 1.87 z-score.

Turning to “CCGATTAACATCACCCCGCATGCTGATGTTAATCGGGTCTTGATTCGCTTGACGCTGCTG”, the binding signal worked out at 1.34 z-score.

Turning to “CCGATTAACATCACCGAGTTAGTTGATGTTAATCGGGTCTTGATTCGCTTGACGCTGCTG”, the binding signal stood at 1.5 z-score.

Sequence “CCGATTAACATCACGGGCAGTGGTGATGTTAATCGGGTCTTGATTCGCTTGACGCTGCTG” came in with a binding signal of 1.37 z-score.

“CCGATTAACATCACCCTCCAATTTGATGTTAATCGGGTCTTGATTCGCTTGACGCTGCTG”: the binding signal came to 1.13 z-score.

For the sequence “CCGATTAACATCACCTAACTTGATGATGTTAATCGGGTCTTGATTCGCTTGACGCTGCTG”, the binding signal came to 1.66 z-score.

Sequence “CCGATTAACATCACCTGGTCGGGTGATGTTAATCGGGTCTTGATTCGCTTGACGCTGCTG” came in with a binding signal of 2.04 z-score.

As to “CCGATTAACATCACTCTTCTCGGTGATGTTAATCGGGTCTTGATTCGCTTGACGCTGCTG”, the binding signal came out at 1.72 z-score.

“CCGATTAACATCATTTCTTACGGTGATGTTAATCGGGTCTTGATTCGCTTGACGCTGCTG”: the binding signal stood at 1.44 z-score.

In turn, “CCGATTAACATCAGCAAATTTCCTGATGTTAATCGGGTCTTGATTCGCTTGACGCTGCTG” showed a binding signal of 1.07 z-score.

For “CCGATTAACATCAATTCCCAACCTGATGTTAATCGGGTCTTGATTCGCTTGACGCTGCTG”, the binding signal was determined as 1.06 z-score.

“CCGATTAACATCAGGAAGGGCGGTGATGTTAATCGGGTCTTGATTCGCTTGACGCTGCTG”: the binding signal came to 1.07 z-score.

The sequence “CCGATTAACATCATGTTTGCGGGTGATGTTAATCGGGTCTTGATTCGCTTGACGCTGCTG” came in with a binding signal of 1.53 z-score.

Values taken from article PMC5700166.
